MCF10A rereplic = induces DNA re-replication in MCF 10a normal breast cells; actives 2.9% (n = 350,000); Potency, µM (titrated, usually from 46.1 µM), for inactives: top-dose activity, positive = re-replication, most hits filed as activators; MCF 10A DNA re-replication, Hoechst nuclear intensity, 48 h; further: % of control where 0% means no effect; nearly all actives have a fitted effect of over 50% in size
KB-V1 cytotox = KB-V1 MDR subline cytotoxicity; KB-V1 MDR cells viability, CellTiter-Glo, 72 h; Potency, µM (top dose mostly 46.1 µM), most hits filed as cytotoxic; actives 3.4% (n = 400,000); AID 1347076; further: on the % scale 0 is the no-effect control and ±100 the full control effect; nearly all actives have a fitted effect of over 60% in size
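Luminescent ATP read-out (CellTiter-Glo, 10 min) measures survival of drug-selected KB-V1 MDR cells after 72 h, 37 degrees C compound exposure. Medium: phenol-red-free DMEM, 10% FBS. Values from fitted concentration-response curves.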
HT1080 IDH1KD tx = kills HT-1080 cells with IDH1 knockdown. actives 2% (n = 360,000). HT-1080 IDH1 knockdown viability, ATP luminescence, 48 h. AID 686971. Potency, µM (series often up to 46.1 µM), without a hit: at the top dose activity, negative = toxicity, most hits filed as cytotoxic;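 further: 0% = DMSO wells and -100% = cell-free medium wells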
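In this qHTS, HT-1080 cells depleted of IDH1 are exposed for 48 h at 37 °C to compound titrations. Toxicity is scored from CellTiter-Glo luminescence, with DMSO as full viability and medium alone as none.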
HT1080-NT tox = kills 2HG-producing HT-1080-NT fibrosarcoma cells | HT-1080-NT fibrosarcoma viability, CellTiter-Glo ATP luminescence, 48 h | Potency, µM (top dose mostly 46.1 µM), inactives show at the top dose activity, negative = less viability, actives largely listed as cytotoxic | actives 1.6% (n = 360,000) | AID 686970;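 further: NT is the 2HG producing partner of a matched IDH1 knockdown line; 0% = DMSO-treated cells and -100% = media-only wells without cells; nearly all actives have a fitted effect of over 55% in size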
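Read-out is CellTiter-Glo luminescence after 10 minutes at room temperature, following 48 hours' compound treatment of HT-1080-NT cells (750 cells/well, RPMI, 5% FBS, 37 degrees C).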
SW480 rerep = inducers of DNA re-replication in SW480 colon cancer cells | SW480 DNA re-replication, Hoechst DNA content imaging, 48 h | Potency, µM (highest dose often 46.1 µM), for the others: top-dose re-replication activation, most hits filed as activators | actives 1.8% (n = 340,000); further: % of control where 0% means no effect; nearly all actives have a fitted effect of over 55% in size
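250 cells/well; 23 nL cpd via pin tool; 48 hr, 37 C, 5% CO2; Hoechst 40 min; imager read of total nuclear intensity, ex 405/em 500-530 nm.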
KB-3-1 tox = KB-3-1 parental cell cytotoxicity | Potency, µM (series often up to 46.1 µM), actives largely listed as cytotoxic | AID 1347075 | actives 1.4% (n = 400,000) | KB-3-1 viability, CellTiter-Glo ATP luminescence, 72 h; further: on the % scale 0 is the no-effect control and ±100 the full control effect; nearly all actives have a fitted effect of over 60% in size
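Multi-concentration cytotoxicity screen in KB-3-1 cells grown in DMEM lacking phenol red with 10% FBS. After 72 h at 37 °C with compound, ATP-dependent luminescence was recorded.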
Active calls of the source: *; i = inactive; ? = inconclusive; / = no result shown; [ ] = dose if it differs, or a comment. Shown are actives, neighbours in structure and some others; about 8% of the full set was active somewhere. The call rests on the fitted dose curve; in most records, active means well fitted curve in the direction sought with a large enough effect; inconclusive means small, poorly fitted or top-dose-only effect, or another doubt; inactive means no such curve, though single readings can be large; an effect the other way counts as inactive or inconclusive. Potency means the concentration at half of the fitted maximal effect.

SMILES | MCF10A rereplic | KB-V1 cytotox | HT1080 IDH1KD tx | HT1080-NT tox | SW480 rerep | KB-3-1 tox
O=C(OCc1nnc(-c2ccc([N+](=O)[O-])cc2)o1)C1CC(=O)N(CCc2ccccc2)C1 (stereo not drawn) | 3.0% | i | -9.4% | -6.9% | -7.5% | i
Cc1ccc(CNC(=O)c2cc3c(=O)n4ccccc4nc3n(CC3CCCO3)c2=N)cc1 (stereo not drawn) | 2.06µM* | ? | 7.3% | 5.3% | ? | i
CCN1CCN(c2ccc(NC(=O)c3ccccc3F)cc2Cl)CC1 | ? | i | -0.1% | 0.0% | 3.1% | ?
O=C(CSc1nc2c(sc3ccccc32)c(=O)n1CCc1ccccc1)NCc1ccco1 | -1.9% | 2.06µM* | 0.2% | -12.7% | -3.8% | i
CCN(CC)c1ccc(C=C2C(=O)OC(c3ccccc3)OC2=O)cc1 (stereo not drawn) | 1.9% | i | -3.2% | 4.2% | 5.2% | i
COc1cccc2[nH]c(C(=O)NCc3ccc4c(c3)CCN4C(=O)c3ccc(F)cc3)cc12 | / | i | / | / | / | ?
COc1ccc(CNc2ncnc3nc[nH]c23)cc1 | / | i | -4.7% | 1.2% | / | i
COc1ccc(C(=O)CC(=O)C(=O)Nc2ccc(Cl)cc2)cc1 | 17.0% | i | ? | -1.6% | 19.9% | i
COc1ccc(NC(=O)CSc2nnc(-c3ccccn3)n2N)cc1Cl | 1.5% | 16.4µM* | -22.3% | -2.0% | -6.1% | i
C/C(=N\OCC(=O)N/N=C/c1ccc(C)cc1O)c1cccs1 | 4.11µM* | ? | -0.4% | -17.9% | 6.51µM* | i
Cn1c(=O)c(C(=O)Nc2ccccn2)c(O)c2ccccc21 | 14.0% | 2.31µM* | -10.6% | -12.0% | 2.5% | 18.4µM*
O=C(CSc1nnnn1C1CC2CCC1C2)Nc1ccnc2ccccc12 (stereo not drawn) | 1.5% | ? | -20.4% | -12.7% | -4.4% | i
Cc1cc(C(=O)O/N=C(\N)c2ccc(C(C)(C)C)cc2)no1 | 3.7% | i | 0.2% | 7.8% | -8.7% | i
COc1ccc(Cl)cc1NC(=O)CN(C)C(=O)C1COc2ccccc2O1 (stereo not drawn) | 7.6% | 16.4µM* | -3.9% | -9.0% | -1.5% | i
Cc1nc([N+](=O)[O-])c(C(=O)OCc2ccccc2Br)n1C | -1.6% | 20.6µM* | -2.6% | -10.1% | -9.1% | ?
COCCNC(=O)c1ccc(-n2c(SCc3cc(F)ccc3F)nc3ccccc3c2=O)cc1 | -0.9% | 5.8µM* | -1.0% | -1.1% | -3.4% | ?
CC(NC(=O)c1cccc(OC2CCN(C(=O)C3CC3)CC2)c1)c1ccc(F)cc1 (stereo not drawn) | 2.9% | / | -1.0% | 0.9% | 9.2% | /
C[C@@H]1CN([C@@H](C)CO)C(=O)CCCn2nncc2CO[C@H]1CN(C)S(=O)(=O)c1ccc(Oc2ccccc2)cc1 | / | ? | 7.3% | 15.0% | / | i
Cc1ccccc1CN1C(=O)c2ccccc2C1c1nnnn1-c1ccc2c(c1)OCCO2 (stereo not drawn) | / | 5.8µM* | 3.26µM* | 3.66µM* | / | 2.91µM*
O=S(=O)(c1ccc2nc(Cc3cccc(C(F)(F)F)c3)[nH]c2c1)N1CCOCC1 | 2.91µM* | i | 4.2% | 6.7% | ? | i
COc1ccc(C(=O)NC(=S)NNC(=O)c2ccc(NC(=O)C(C)C)cc2)cc1 | ? | 2.59µM* | -14.7% | -9.7% | 14.5% | ?
COc1cc(OC)cc(C(=O)Nc2nnc(Cc3ccc(OC)c(OC)c3)s2)c1 | 4.1% | i | 0.4% | -11.9% | -1.3% | i
C#CCOc1c(Cl)cc(C2C3=C(CCCC3=O)N(CC(=O)O)C3=C2C(=O)CCC3)cc1OC | 20.6µM* | i | 2.4% | 3.7% | -100.6%[1.84 µM] | i
O=C(NC(=S)Nc1ccc(NC(=O)c2cccs2)cc1)c1cc2ccccc2o1 | ? | ? | 18.4µM* | 20.6µM* | 0.2% | i
O=S(=O)(Nc1cccc(-n2cnnn2)c1)c1cc(Br)ccc1Br | 8.8% | 5.8µM* | -25.3% | -20.3% | -14.6% | i

Screening data (PubChem)
